Reference: paper PMC4552634, “A New Set of Chemical Starting Points with Plasmodium falciparum Transmission-Blocking Potential for Antimalarial Drug Discovery” (PLoS ONE, 2015)
Screen size: about 13,000 compounds; about 3,200 (25%) showed an effect of 50% or more. The list shows a part of the results.

test system: P. falciparum stage V gametocytes; design: BacTiter-Glo ATP luminescence viability of purified stage V gametocytes in 384-well plates, per cent inhibition versus DMSO; conditions: 48 h, 5 µM; inhibitor

| Structure (SMILES) | % Inhibition |
| --- | --- |
| CCC(CC)CN1C(=O)C(C)(c2ccccc2)N=C1N (stereo not drawn) [TCMDC-137051] | 1.821% |
| COc1ccc(NC(=O)Nc2cccc(-c3cccc(-c4nc5ccccc5[nH]4)c3)c2)cc1 [TCMDC-133246] | -3.32% |
| Cn1cncc1C(=O)Nc1cccc(-c2cccc(-c3nc4ccc(F)cc4[nH]3)c2)c1 [TCMDC-137058] | 82.61% |
| COc1ccc(C(=O)Nc2cc(Br)c3c(c2)CNCC3)cc1C(F)(F)F [TCMDC-139728] | 19.24% |
| CCCCC(CC)NC(=O)[C@H]1CNCCN1C(=O)CCCc1ccccc1 (stereo partly drawn) [TCMDC-141269] | -15.01% |
| O=C(N[C@H]1CCN(Cc2ccc(OCCCN3CCCCC3)cc2)C1)c1ccc(Oc2ccccc2)cc1 [TCMDC-141773] | 88.22% |
| COc1ccc(N2CCN(CCCCNC(=O)c3ccc(NC(=O)c4ccc(C(F)(F)F)cc4)cc3)CC2)c(OC)c1 [TCMDC-138132] | -49.13% |
| COc1c(C)cc(I)cc1CNCCCNc1cc(=O)c2ccccc2[nH]1 [TCMDC-140056] | -89.66% |
| COC(=O)c1cccc(CNCc2cccc(-c3ccc(-c4nc5ccccc5[nH]4)s3)c2)c1.O=C(O)C(F)(F)F [TCMDC-132944] | -0.1401% |
| COc1ccc(CCN(C)CCOc2ccc(NC(=O)COc3ccc4sc5ccccc5c(=O)c4c3)cc2)cc1OC [TCMDC-132111] | 31.27% |
| Cc1cc(NCCC(=O)Nc2ccccc2)nc(NCCc2ccc(F)cc2)n1 [TCMDC-134783] | 44.82% |
| COC(=O)c1noc(C)c1I [TCMDC-131678] | -0.6747% |
| CCS(=O)(=O)N1CCN(c2nc(-c3ccccc3)nc(COC)c2Cc2ccccc2F)CC1 [TCMDC-124784] | -1.025% |
| Nc1n[nH]c(-c2ccccc2Nc2ccnc3cc(-c4nccs4)ccc23)n1 [TCMDC-138301] | 14.85% |
| CC(C)CC(NC(=O)c1cc2ccccc2s1)C(=O)N1CCCCCC1c1ccc(C(C)(C)C)cc1 (stereo not drawn) [TCMDC-136337] | 63.43% |
| CC(C)c1ccc(NC(=O)c2ccc(C(=O)NC3CCN(Cc4ccsc4)C3)cc2)cc1 (stereo not drawn) [TCMDC-136745] | -11.55% |
| COc1cccc(C(=O)N2CCOC(CCN3CCC(c4ccccc4)CC3)(c3ccc(Cl)c(Cl)c3)C2)c1 (stereo not drawn) [TCMDC-135336] | -36.5% |
| OC1(c2ccc(Cl)c(C(F)(F)F)c2)CCN(CCOC2c3ccccc3CSc3ccc(Cl)cc32)CC1 (stereo not drawn) [TCMDC-124001] | 11.98% |
| Cc1cccc2[nH]c(-c3cccc(-c4ccc(NC(=O)COC(C)C)cc4)c3)nc12 [TCMDC-137038] | 26.32% |
| Cc1ccc(Nc2ccnc3cc(-c4nccs4)ccc23)cc1C(O)c1ccccc1 (stereo not drawn) [TCMDC-138338] | -2.553% |
| CS(=O)(=O)NCCCNCc1cccc(-c2ccc(-c3nc4ccccc4[nH]3)s2)c1.O=C(O)C(F)(F)F [TCMDC-133088] | 4.156% |
| CCCNCc1ccc(-c2ccc(CN(CCOC)C(=O)CCC(=O)c3ccc(OC)c(F)c3)cc2)nc1 [TCMDC-141537] | 97.99% |
| CN(C)CCNC(=O)[C@H](Cc1ccccc1)NC(=O)c1ccc(O)c(-c2ccc(Cl)c(Cl)c2)c1 [TCMDC-140864] | 22.21% |
| O=C(NCC1CCN(Cc2ccsc2)C1)c1cc(-c2cccc(C(F)(F)F)c2)cs1.O=C(O)C(F)(F)F (stereo not drawn) [TCMDC-134478] | -49.55% |

| Structure (SMILES) | % Inhibition |
| --- | --- |
| Cc1sc(CNCCCNc2cc(=O)c3ccccc3[nH]2)c(C(F)(F)F)c1C [TCMDC-140906] | 5.874% |
| COc1ccc(C2C(C(=O)Nc3cc(OC)c(OC)c(OC)c3)c3cc(OC)c(OC)cc3C(=O)N2C)cc1 (stereo not drawn) [TCMDC-125141] | 92.28% |
| COc1ccc(NC(=O)c2cc(-c3ccc(NC(C)=O)cc3)cnc2N)cc1 [TCMDC-135658] | 32% |
| O=S(=O)(c1ccc(OC(F)(F)F)cc1)C1CC2CCC(C1)N2S(=O)(=O)c1ccc(Cl)c(C(F)(F)F)c1 (stereo not drawn) [TCMDC-134267] | 71.42% |
| COc1ccccc1N1CCN(CCCCNC(=O)c2ccc(NC(=O)c3ccc4ccccc4c3)cc2)CC1 [TCMDC-138109] | -15.04% |
| O=C(NC1CC1)c1ccc(N2CCCC(COc3ccccc3F)C2)nc1 (stereo not drawn) [TCMDC-134034] | 24.35% |
| COc1ccc(Nc2nc(N/N=C/c3cc(Br)ccc3O)nc(Nc3ccc([N+](=O)[O-])cc3)n2)cc1 [TCMDC-124182] | 30.94% |
| C=CCOc1ccc(CNC2CCN(Cc3ccccc3)CC2)cc1Br [TCMDC-125268] | 13.93% |
| Cc1cc2c(cc1C(F)(F)F)N(C(=O)Nc1ccc(C(=O)NC3CCN(Cc4ccccc4)C3)cc1)CC2 (stereo not drawn) [TCMDC-139871] | 23.78% |
| COc1c(F)ccc2ncc(Cl)c(CCN3CCC(NCc4ccc5c(n4)NC(=O)CS5)CC3)c12 [TCMDC-141955] | 54.36% |
| O=C(C1CC1)N1c2ccccc2CCc2ccccc21 [TCMDC-123880] | 17.87% |
| Cc1ccc(-c2nnc3c4ccccc4c(C)nn23)cc1S(=O)(=O)N1CCN(CCO)CC1 [TCMDC-124482] | 63.32% |
| CCN(c1ccc(F)cc1)S(=O)(=O)c1cc(Br)cc2c1N(C(=O)C1CC1)CC2 [TCMDC-123802] | -9.966% |
| COc1cccc(NC(=O)Nc2ccc(-c3oc(C(=O)NCC(c4ccccc4)N(C)C)cc3-c3ccncc3)cc2)c1 (stereo not drawn) [TCMDC-135783] | -10.27% |
| Cc1[nH]c(C)c(-c2ccc(Sc3ccc(Cl)cc3)cc2)c(=O)c1Br [TCMDC-137404] | 66.05% |
| CC(C)n1ncc2c3c(N)nc(N)nc3ccc21 [TCMDC-137866] | 12.93% |
| COc1cc2nccc(Nc3ccc(Oc4ccccc4)cc3)c2cc1OC.Cl [TCMDC-131917] | -23.95% |
| CCOc1ccc(NC(=O)c2ccc(NCCCN3CC(C)CC(C)C3)c([N+](=O)[O-])c2)cc1 (stereo not drawn) [TCMDC-125692] | 30.09% |
| Cc1cc(NC2CCCC2)nc(Nc2ccccc2C)n1 [TCMDC-133473] | -0.2818% |
| CCCC(=O)Nc1ccc(OCCCN(Cc2ccccc2C(F)(F)F)c2ccc(C#N)c(C(F)(F)F)c2)cc1 [TCMDC-135466] | 20.73% |
| CN(C)CCCOc1ccccc1CN1CC[C@H](NC(=O)c2ccc(Cl)c(Cl)c2)C1 [TCMDC-140310] | -1.9% |
| c1ccc(CN2CCC(NCc3ccc(-c4cncc5ccccc45)cc3)CC2)cc1 [TCMDC-134153] | 14.12% |
| O=C(/C=C/c1ccc(Cl)c(Cl)c1)NCCCCCN1CCC(NC(=O)NC2CCCC2)CC1 [TCMDC-135699] | -68.94% |
| CCCc1cc(OC)c(CC2c3cc(O)c(Cl)cc3CCN2C)cc1OC (stereo not drawn) [TCMDC-137166] | 27.65% |

| Structure (SMILES) | % Inhibition |
| --- | --- |
| O=C(C=Cc1ccc(Cl)c(Cl)c1)NCCCCCN1CCC(CCNC(=O)c2ccc3c(c2)OCO3)CC1 [TCMDC-139568] | 96.26% |
| Cc1cccc2[nH]c(-c3cccc(-c4ccc(NC(=O)Nc5ccc(Cl)c(Cl)c5)cc4)c3)nc12 [TCMDC-133275] | -0.4815% |
| COC(=O)CCn1c(C2CCN(CC3CCC(NC(=O)/C=C/c4ccc(Cl)c(Cl)c4)CC3)CC2)nc2ccccc21 (stereo not drawn) [TCMDC-140309] | -7.996% |
| CC(C)(C)c1ccc2nccc(Nc3cccc(O)c3)c2c1 [TCMDC-138884] | 71.55% |
| O=C(Nc1ccc2c(c1)CCC2)c1ccc(CN2CCCN(Cc3cccc(O)c3)CC2)cc1 [TCMDC-136388] | -14.41% |
| COCCN1CCC(N(Cc2ccc(-c3ccc(C(F)(F)F)cc3)cc2)C(=O)Cn2c(CCc3cccc(F)c3F)cc(=O)c3c2CCC3)CC1 [TCMDC-141266] | 34.4% |
| CC(C)(C)c1ccc(CNC(=O)/C=C/c2ccc(-c3nc4ccc(C(C)(C)C)cc4[nH]3)cc2)cc1 [TCMDC-140459] | 15.07% |
| CNCCNCc1ccc(-c2ccc(-c3nc4ccc(C(F)(F)F)cc4[nH]3)cc2)cc1 [TCMDC-132833] | 32.25% |
| CCC(CC)CN1C(=O)C(c2ccccc2)(c2ccccc2)N=C1N [TCMDC-136491] | 13.18% |
| O=C(c1cc2cccc([N+](=O)[O-])c2[nH]1)N1CCC(CCN2CCC(c3c[nH]c4ccccc34)CC2)CC1 [TCMDC-139880] | 92.61% |
| Cc1cc(CN2CC[C@H](NC(=O)c3ccc(Cl)c(Cl)c3)C2)ccc1OC1CCN(Cc2ccccc2)CC1 [TCMDC-140282] | -33.37% |
| CN(Cc1cnc2nc(N)nc(N)c2n1)c1ccc(C(=O)N[C@@H](CCC(=O)O)C(=O)O)cc1 [TCMDC-125858] | -8.966% |
| Cc1cc(OCC2CCCN(c3ncc(C(=O)NC4CC4)cc3Cl)C2)ccc1F (stereo not drawn) [TCMDC-134314] | 18.53% |
| COc1ccc(CCc2ccc(-c3c(C)[nH]c(C)c(Cl)c3=O)cc2)cc1OC [TCMDC-135789] | 86.31% |
| CCOC(=O)CC[C@@H](NC(=O)c1ccc(NCc2ccc3ccc4nc(C)[nH]c(=O)c4c3c2)cc1F)C(=O)N[C@@H](Cc1c[nH]c2ccccc12)C(=O)OCC [TCMDC-137320] | 27.07% |
| O=C(NCCN1CCCC1)c1cccc(-c2ccc(-c3nc4ccccc4[nH]3)s2)c1 [TCMDC-132319] | -6.335% |
| CC(=O)Oc1c(C2C=CCCC2)c(OC(C)=O)c2ccccc2c1OC(C)=O (stereo not drawn) [TCMDC-138176] | 9.671% |
| CN1CCCN(Cc2ccc(-c3cccc(NC(=O)c4ccc(Cl)cc4)c3)cc2)CC1 [TCMDC-132628] | 20.29% |
| O=C(N[C@@H](CC1CCCCC1)C(=O)NC1CC1)c1ccc(O)c(-c2cccc(C(F)(F)F)c2)c1 [TCMDC-140807] | 9.846% |
| COc1ccc(CNC(=O)c2cnc3c(O)cccc3c2Nc2cccc(NC(=O)c3ccc(Cl)c(Cl)c3)c2)cc1.O=C(O)C(F)(F)F [TCMDC-139607] | 97.23% |
| CC(C)CNCc1cccc(-c2cccc(CN(CCCN3CCN(C)CC3)C(=O)/C=C/c3ccccc3)c2)c1 [TCMDC-140541] | 106.7% |
| COc1cc(NC(=O)/C=C/c2cccc3cc[nH]c23)ccc1OCCN(C(C)C)C(C)C [TCMDC-139962] | 14.04% |
| Cc1ccc(NC(=O)c2ccc3ncccc3c2)cc1OC1CCN(Cc2ccc(F)cc2)C1 (stereo not drawn) [TCMDC-133759] | -2.086% |
| CC(Cc1ccc(Cl)cc1)Nc1nc(NC2CCCC2)nc(N2CCC(C#N)(c3ccccc3)CC2)n1 (stereo not drawn) [TCMDC-139928] | -79.71% |
